An excerpt weighted towards active compounds, which were near 1.1% of everything screened.
GalR3 antagonist – human GalR3 antagonism; inhibition, % at 3 µM; HEK293 GalR3-CNG cAMP membrane potential fluorescence; galR3 body fused to GalR1 C-terminus; hit rate 0.44% among 360,000; AID 651719; O60755;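 active = inhibition above the screen-wide average plus 3 SD, cut at about 13% in these data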;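 note: forskolin and galanin both at EC90 stimulate the cells; cAMP rise reported by CNG channel membrane potential dye signal; 0% = forskolin plus galanin with DMSO and 100% = forskolin alone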
COUP-TFII inh – blocks human COUP-TFII nuclear receptor; P24468; HEK293T NGFI-A luciferase reporter, luminescence; inhibition, % at 8.6 µM; hit rate 0.7% among 370,000; AID 686940;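 active = inhibition above a per-plate cutoff, mean inhibition of test wells between control levels plus 3 SD, cut at about 38% in these data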;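 note: cells cotransfected with COUP-TFII expression vector driving the NGFI-A reporter; 0% = median of COUP-TF2 test wells and 100% = reporter-only cells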
Target sequence (P24468 whole entry, looked up): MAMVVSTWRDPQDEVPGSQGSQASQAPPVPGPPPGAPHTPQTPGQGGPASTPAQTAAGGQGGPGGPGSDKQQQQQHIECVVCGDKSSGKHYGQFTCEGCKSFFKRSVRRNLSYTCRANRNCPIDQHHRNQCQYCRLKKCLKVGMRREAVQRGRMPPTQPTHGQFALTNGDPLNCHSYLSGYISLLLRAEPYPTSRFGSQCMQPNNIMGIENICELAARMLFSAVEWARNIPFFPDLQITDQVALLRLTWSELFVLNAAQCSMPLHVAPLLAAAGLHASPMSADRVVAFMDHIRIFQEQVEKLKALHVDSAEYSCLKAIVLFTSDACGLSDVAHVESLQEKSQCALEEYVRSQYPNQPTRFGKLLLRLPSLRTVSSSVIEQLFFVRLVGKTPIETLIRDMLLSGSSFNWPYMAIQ
NCOA2 inhibitor – human SRC2 (NCOA2) inhibition. Q15596. HEK293 GAL4-SRC2 luciferase reporter, luminescence. inhibition, % at 9 µM. hit rate 0.17% among 370,000. AID 651957;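 active = inhibition above the mean inhibition of all tested compounds plus 3 SD, set per campaign, cut at about 52% in these data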;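 note: 0% = DMSO treated cells and 100% = cells given Gossypol at 36 µM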
NCOA3 inh – human NCOA3 inhibition; Q9Y6Q9; HEK293 GAL4-SRC3 luciferase reporter, luminescence; inhibition, % at 3.6 µM; hit rate 0.17% among 360,000;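 active = inhibition above a per-campaign cutoff, the mean of all compounds plus 3 SD, cut at about 60% in these data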;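 note: 0% = DMSO-treated cells and 100% = gossypol-treated cells at 36 µM; higher means less SRC3-driven luciferase light from the GAL4 reporter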
SRC1 inh – human NCOA1 inhibition; Q15788; HEK293 GAL4-SRC1 luciferase reporter, luminescence; inhibition, % at 3.6 µM; hit rate 0.12% among 360,000; AID 588354;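 active = inhibition above the campaign mean plus 3 SD, with each screening campaign given its own cutoff, cut at about 60% in these data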;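 note: 0% = DMSO treated cells and 100% = gossypol at 36 µM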
NR5A2 inv ag – suppresses constitutive activity of human LRH-1. O00482. AID 602396. inhibition, % at 3.6 µM. HEK293T StAR-luciferase reporter, LRH-1 transfected, 24 h. hit rate 0.13% among 360,000;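 active = inhibition above the mean inhibition of all tested compounds plus 3 SD, cut at about 73% in these data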;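 note: 0% = DMSO wells and 100% = reporter-only cells lacking LRH-1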
GalR3 antag conf – GalR3 (human) antagonism, confirmation | shares compounds with GalR3 antagonist | HEK293 GalR3 CNG cAMP biosensor, membrane potential fluorescence; galR3 fused to GalR1 carboxy tail; challenged with forskolin and galanin at EC90 | inhibition, % at 3 µM | hit rate 59% among 1,600 | AID 652245;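 active = inhibition above the primary screen's cutoff, the mean inhibition of all screened compounds plus 3 SD, cut at about 13% in these data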;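 note: 0% = forskolin plus galanin and 100% = forskolin alone with DMSO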
HEK-CNG parental – counter-screen for GalR3 antagonists: nonspecific agonists in parental HEK-CNG cells. shares compounds with GalR3 antagonist. HEK293-CNG parental cells, cAMP membrane potential fluorescence; normalised: DMSO wells 0%, forskolin wells 100%. activation, % at 3 µM. hit rate 10% among 1,600. AID 652268; in the data active = activation above about 1.3%
Gal4-VP16 ctr – inhibits VP16 reporter, flagging COUP-TFII antagonist hits | shares compounds with COUP-TFII inh | HEK293 Gal4-VP16 luciferase reporter, luminescence | inhibition, % at 8.5 µM | hit rate 25% among 2,500 | AID 687007; in the data active = inhibition above about 13%
NR2F2 inh conf – confirmation of human COUP-TFII (NR2F2) inhibitors | shares compounds with COUP-TFII inh | HEK293 NGFI-A luciferase reporter, luminescence | inhibition, % at 8.5 µM | hit rate 45% among 2,500 | AID 687008;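 active = mean inhibition over three repeats above a set limit taken from the earlier primary screen, cut at about 38% in these data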;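 note: 100% = cells given the luciferase reporter alone without the COUP-TF2 vector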
* = called active by the depositor; . = no result shown.

SMILES	GalR3 antagonist	COUP-TFII inh	NCOA2 inhibitor	NCOA3 inh	SRC1 inh	NR5A2 inv ag	GalR3 antag conf	HEK-CNG parental	Gal4-VP16 ctr	NR2F2 inh conf
CCOC(=O)N/N=C/c1ccc(N(CC)CC)cc1O	-0.8	-25.2	-69.2	-15.8	-35.9	-55.1	.	.	.	.
COc1ccc(CC(=O)OCc2cc3ccccc3[nH]c2=O)cc1	.	10.8	-41.5	-4.9	-35.2	16.8	2.0	-0.1	.	.
CCOC(=O)C1=C(C(=O)OCC)C2N(Cc3ccc(C(F)(F)F)cc3)c3ccccc3[C@@]23C[C@@H](C(=O)OC)N(S(=O)(=O)c2ccc(OC)cc2)C3=N1 (stereo partly specified)	-6.0	-3.3	13.6	.	.	.	.	.	.	.
CC(=O)Nc1ccc(OCC(=O)Nc2ccc(Cl)c(S(=O)(=O)N3CCOCC3)c2)cc1	31.1*	64.6*	33.8	28.2	25.9	34.9	91.8*	-0.5	7.3	43.7*
O=C(Nc1ccc(S(=O)(=O)N2CCOCC2)cc1)c1ccc(F)cc1	-4.7	1.1	-13.5	5.0	4.8	-17.1	.	.	.	.
CCCC(=O)OC[C@H]1CN(C2CCCC2)S(=O)(=O)c2c(Oc3ccc(F)cc3OC)cccc2O1	-6.0	8.3	1.0	.	.	.	.	.	.	.
COc1cc(C(=O)NCCCN(C)C)ccc1OCC(=O)Nc1cccc(C(F)(F)F)c1	-1.4	-1.4	-31.0	12.3	3.4	-8.3	.	.	.	.
Cc1csc2ncnc(NCCc3ccccn3)c12	96.8*	67.8*	8.4	9.4	30.5	33.6	83.9*	-0.2	1.9	48.2*
CCOc1ccc(-c2c[n+]3c(n2-c2ccccc2)CCCCC3)cc1	55.7*	56.4*	28.4	37.6	24.3	50.8	70.9*	0.4	5.6	44.0*
O=C(CCn1nnc(-c2cccs2)n1)N1CCOCC1	.	1.7	-2.4	.	.	.	.	.	.	.
Cc1cc(C)n(-c2ccc(C(=O)Nc3ccc(S(=O)(=O)N(C)C)cc3)cc2)n1	-5.3	32.0	-10.9	31.2	17.6	18.9	.	.	.	.
Cc1ccc(NS(=O)(=O)c2ccc(C(=O)NC3CCN(Cc4ccccc4)CC3)cc2)cc1	90.5*	63.9*	-1.4	21.5	31.4	38.3	103.2*	0.6	1.0	49.5*
Cn1c(=O)n(C)c2cc([N+](=O)[O-])c(N3CCN(C(=O)c4ccccc4Br)CC3)cc21	-5.6	27.6	3.5	13.2	14.4	15.3	.	.	.	.
COc1ccc(CCN2C(=O)CSC2=Nc2ccc(C(C)C)cc2)cc1OC	83.5*	63.6*	29.4	-0.9	18.2	29.6	96.3*	0.2	14.5*	61.6*
O=C(COc1ccc2ccccc2c1)Nc1ccncc1	66.2*	47.4*	-25.0	3.3	-19.5	9.2	72.8*	-0.5	-24.1	8.0
Cc1cccc(Nc2nc(NCc3ccco3)c3ccccc3n2)c1	44.9*	62.8*	34.9	17.6	-7.8	-5.4	53.7*	8.7*	5.6	48.3*
Cc1ccc(S(=O)(=O)C(NC(=O)c2ccccc2)=C(Cl)Cl)cc1	2.9	17.0	51.9	-0.7	-1.4	2.6	.	.	.	.
Cc1cccnc1NC(=O)C1CCN(S(=O)(=O)c2c(C)noc2/C=C/c2ccco2)CC1	0.2	19.8	-17.9	-2.9	3.5	25.5	.	.	.	.
CC(=O)Nc1ccc(NC(=O)c2ccc3sc([C@H]4C[C@H](O)[C@@H](CO)O4)nc3c2)cc1	-6.0	1.6	4.1	2.5	-9.6	9.3	.	.	.	.
O=C(Nc1cccc(S(=O)(=O)c2cccc(NC(=O)c3ccco3)c2)c1)c1ccco1	41.3*	70.2*	17.4	31.1	-27.0	15.4	45.1*	-0.7	5.4	31.6
Cc1ccc(Oc2ccc(OCC(=O)Nc3ccncc3)cc2)cc1	104.5*	72.3*	28.7	31.9	40.1	61.0	109.3*	-0.8	19.1*	74.3*

Compound activity from PubChem.
